From the supplement of paper PMC10849652
Of roughly 8,800 targets only a part is listed; those with a hit were picked by preference. About 0.5% of all pairs of compound and target were hits.

Compound: NC(=O)c1cnc(N[C@@H]2CCCC[C@@H]2N)nc1Nc1cccc(-n2nccn2)c1
Experiment: log2 fold change, soluble protein after heating vs DMSO (PISA); higher = thermal stabilisation; K562 lysate, 10 uM; active = over 0.2 and 3.5 SD of the protein, either way, in both replicates (recomputed)
Outline: (§1)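 To prepare the extract, K562 pellets were dounce-homogenised in PBS pH 7.4 with 1 mM MgCl2, giving crude material at 1 mg/mL protein. This was treated with 10 μM compound for 30 min, then heated in aliquots for 3 min over 48°C-58°C before pooling and addition of NP-40 to 0.5% at 4°C. Centrifugation at 21,000xg for 90 min left soluble protein in the supernatant, which TMTpro 16plex LC-MS/MS quantified with equalised channel sums. Results are log-two fold changes in thermal stability compared with solvent controls, from duplicates.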

UniProt Q14687, sequence (Q14687 whole entry, looked up): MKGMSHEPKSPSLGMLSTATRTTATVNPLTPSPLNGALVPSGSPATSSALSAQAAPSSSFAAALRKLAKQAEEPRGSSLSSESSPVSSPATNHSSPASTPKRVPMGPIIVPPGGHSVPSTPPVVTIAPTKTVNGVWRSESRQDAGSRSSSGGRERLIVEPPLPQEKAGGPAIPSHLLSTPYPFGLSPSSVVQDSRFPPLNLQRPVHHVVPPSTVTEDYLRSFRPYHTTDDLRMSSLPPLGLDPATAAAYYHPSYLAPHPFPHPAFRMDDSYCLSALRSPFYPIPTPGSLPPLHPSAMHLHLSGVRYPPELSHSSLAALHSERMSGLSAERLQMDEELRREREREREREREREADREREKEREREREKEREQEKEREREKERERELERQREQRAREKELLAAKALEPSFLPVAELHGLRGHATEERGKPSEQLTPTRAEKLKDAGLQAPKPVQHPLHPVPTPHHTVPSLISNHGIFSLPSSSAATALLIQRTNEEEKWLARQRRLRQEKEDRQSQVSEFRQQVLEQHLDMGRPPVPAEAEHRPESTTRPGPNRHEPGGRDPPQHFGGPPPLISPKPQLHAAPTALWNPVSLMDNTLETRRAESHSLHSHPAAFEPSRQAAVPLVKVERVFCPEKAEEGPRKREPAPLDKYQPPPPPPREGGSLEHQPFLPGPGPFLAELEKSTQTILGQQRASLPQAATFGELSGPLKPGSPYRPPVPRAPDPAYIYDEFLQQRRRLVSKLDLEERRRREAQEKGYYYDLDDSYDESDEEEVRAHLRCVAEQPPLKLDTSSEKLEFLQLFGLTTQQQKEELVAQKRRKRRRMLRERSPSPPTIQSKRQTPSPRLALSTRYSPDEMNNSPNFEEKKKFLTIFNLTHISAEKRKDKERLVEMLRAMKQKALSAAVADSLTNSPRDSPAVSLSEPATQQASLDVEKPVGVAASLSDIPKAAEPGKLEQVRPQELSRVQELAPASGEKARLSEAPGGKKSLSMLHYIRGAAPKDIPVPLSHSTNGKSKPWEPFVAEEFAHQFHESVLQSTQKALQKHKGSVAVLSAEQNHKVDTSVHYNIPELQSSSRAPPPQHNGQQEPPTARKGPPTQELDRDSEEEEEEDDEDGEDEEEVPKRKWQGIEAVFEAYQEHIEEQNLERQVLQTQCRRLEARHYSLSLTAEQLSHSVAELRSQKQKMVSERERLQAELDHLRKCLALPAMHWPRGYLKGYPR
UniProt Q9H079, sequence (Q9H079 whole entry, looked up): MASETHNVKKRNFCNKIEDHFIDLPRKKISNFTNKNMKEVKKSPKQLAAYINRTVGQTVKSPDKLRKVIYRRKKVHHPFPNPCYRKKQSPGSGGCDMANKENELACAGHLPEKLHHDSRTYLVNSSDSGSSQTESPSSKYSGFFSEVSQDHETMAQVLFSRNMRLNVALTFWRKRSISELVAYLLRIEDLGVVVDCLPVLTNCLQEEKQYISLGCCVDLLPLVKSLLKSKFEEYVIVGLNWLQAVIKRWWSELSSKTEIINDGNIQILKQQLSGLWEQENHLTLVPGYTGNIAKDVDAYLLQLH
UniProt Q9H1B7, sequence (Q9H1B7 whole entry, looked up): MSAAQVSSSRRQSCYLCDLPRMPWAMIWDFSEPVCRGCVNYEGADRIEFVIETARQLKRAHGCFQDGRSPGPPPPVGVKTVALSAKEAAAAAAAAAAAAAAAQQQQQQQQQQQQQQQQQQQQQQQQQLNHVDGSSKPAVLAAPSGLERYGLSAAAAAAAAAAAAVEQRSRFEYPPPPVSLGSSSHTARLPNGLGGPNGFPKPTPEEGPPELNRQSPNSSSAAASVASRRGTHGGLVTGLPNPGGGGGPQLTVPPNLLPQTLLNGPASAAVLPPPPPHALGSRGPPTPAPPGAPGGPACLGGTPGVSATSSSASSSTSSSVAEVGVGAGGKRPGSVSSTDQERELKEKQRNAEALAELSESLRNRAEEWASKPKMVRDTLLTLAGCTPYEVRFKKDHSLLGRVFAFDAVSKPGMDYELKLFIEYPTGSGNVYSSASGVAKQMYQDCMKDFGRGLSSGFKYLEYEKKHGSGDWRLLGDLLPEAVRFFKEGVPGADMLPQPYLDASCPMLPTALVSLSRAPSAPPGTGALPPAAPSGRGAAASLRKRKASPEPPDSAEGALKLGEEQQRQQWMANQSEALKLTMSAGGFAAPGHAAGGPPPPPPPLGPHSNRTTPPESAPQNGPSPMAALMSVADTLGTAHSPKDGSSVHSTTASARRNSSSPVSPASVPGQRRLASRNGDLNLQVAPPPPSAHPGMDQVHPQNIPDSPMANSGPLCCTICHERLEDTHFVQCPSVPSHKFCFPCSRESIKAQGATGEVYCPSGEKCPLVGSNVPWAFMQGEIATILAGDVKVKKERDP
UniProt P50053, sequence (P50053 whole entry, looked up): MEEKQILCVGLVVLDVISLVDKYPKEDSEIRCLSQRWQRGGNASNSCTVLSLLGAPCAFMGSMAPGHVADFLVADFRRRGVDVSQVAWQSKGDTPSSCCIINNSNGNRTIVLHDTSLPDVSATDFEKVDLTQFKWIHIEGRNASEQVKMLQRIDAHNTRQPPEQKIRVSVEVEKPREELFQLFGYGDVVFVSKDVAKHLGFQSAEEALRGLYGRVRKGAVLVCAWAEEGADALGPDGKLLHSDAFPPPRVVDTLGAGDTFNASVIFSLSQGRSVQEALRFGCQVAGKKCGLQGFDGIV
UniProt P15104, sequence (P15104 whole entry, looked up): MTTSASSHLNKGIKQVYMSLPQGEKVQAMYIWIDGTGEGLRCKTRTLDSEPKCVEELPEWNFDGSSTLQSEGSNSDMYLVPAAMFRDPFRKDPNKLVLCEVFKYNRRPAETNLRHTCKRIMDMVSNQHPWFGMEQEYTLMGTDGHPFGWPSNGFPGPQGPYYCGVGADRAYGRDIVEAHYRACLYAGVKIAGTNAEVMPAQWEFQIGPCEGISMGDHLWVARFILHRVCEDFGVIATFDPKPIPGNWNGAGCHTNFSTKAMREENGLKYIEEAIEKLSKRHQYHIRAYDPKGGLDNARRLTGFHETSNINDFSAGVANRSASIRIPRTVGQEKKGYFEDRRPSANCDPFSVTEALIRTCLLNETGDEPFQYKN
UniProt Q7Z4Q2, sequence (Q7Z4Q2 whole entry, looked up): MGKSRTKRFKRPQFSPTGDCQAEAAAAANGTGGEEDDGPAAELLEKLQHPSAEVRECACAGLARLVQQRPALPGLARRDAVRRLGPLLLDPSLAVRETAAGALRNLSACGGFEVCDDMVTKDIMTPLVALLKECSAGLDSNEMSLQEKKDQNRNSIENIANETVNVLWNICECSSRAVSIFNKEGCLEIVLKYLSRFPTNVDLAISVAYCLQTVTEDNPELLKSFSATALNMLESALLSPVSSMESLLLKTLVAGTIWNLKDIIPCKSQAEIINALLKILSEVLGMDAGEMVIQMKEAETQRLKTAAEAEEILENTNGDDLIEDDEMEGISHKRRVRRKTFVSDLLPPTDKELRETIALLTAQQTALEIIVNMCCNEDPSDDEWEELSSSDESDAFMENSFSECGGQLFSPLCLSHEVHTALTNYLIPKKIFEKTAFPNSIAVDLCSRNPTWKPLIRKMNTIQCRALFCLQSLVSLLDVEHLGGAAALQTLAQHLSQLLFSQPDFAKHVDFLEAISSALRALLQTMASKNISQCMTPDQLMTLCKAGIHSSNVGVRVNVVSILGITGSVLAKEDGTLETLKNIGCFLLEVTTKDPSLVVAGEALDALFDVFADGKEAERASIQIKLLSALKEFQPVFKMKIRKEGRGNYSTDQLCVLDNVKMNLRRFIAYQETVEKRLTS
UniProt Q0VDF9, sequence (Q0VDF9 whole entry, looked up): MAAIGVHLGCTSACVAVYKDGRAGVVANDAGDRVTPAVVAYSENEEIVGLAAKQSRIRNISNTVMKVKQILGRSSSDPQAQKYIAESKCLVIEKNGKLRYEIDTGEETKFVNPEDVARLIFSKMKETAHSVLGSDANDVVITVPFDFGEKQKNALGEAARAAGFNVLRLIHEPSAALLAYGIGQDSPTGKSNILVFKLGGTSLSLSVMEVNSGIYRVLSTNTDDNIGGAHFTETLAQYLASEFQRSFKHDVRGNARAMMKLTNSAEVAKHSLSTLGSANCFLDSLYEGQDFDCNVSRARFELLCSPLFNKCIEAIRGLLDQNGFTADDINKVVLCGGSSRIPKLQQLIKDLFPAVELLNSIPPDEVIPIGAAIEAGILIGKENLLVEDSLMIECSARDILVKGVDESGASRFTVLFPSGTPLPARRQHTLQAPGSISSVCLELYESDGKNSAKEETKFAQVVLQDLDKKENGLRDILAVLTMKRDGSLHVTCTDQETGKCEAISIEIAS
UniProt P13598, sequence (P13598 whole entry, looked up): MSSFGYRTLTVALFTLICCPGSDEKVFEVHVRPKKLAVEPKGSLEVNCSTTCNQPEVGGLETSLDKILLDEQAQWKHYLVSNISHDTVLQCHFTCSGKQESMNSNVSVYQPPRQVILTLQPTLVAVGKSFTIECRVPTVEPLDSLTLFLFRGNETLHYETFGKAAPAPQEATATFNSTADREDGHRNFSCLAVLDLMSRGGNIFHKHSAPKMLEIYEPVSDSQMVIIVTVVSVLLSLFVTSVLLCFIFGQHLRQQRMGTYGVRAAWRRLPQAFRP
UniProt Q8WVV9, sequence (Q8WVV9 whole entry, looked up): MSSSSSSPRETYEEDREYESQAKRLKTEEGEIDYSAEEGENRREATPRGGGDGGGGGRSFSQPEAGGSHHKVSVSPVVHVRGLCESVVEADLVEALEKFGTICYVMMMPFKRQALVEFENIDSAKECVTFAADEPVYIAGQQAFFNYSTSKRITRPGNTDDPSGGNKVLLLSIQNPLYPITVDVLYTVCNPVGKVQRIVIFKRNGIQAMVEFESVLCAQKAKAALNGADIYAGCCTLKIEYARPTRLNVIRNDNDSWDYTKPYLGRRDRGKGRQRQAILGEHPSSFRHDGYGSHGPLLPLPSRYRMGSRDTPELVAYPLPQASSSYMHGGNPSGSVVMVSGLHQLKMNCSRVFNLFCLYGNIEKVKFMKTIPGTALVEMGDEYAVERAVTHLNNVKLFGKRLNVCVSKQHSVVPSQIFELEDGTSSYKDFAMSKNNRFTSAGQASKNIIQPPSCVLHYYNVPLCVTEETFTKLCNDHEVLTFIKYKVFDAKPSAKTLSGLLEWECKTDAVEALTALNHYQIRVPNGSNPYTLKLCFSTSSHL

log2 fold change, inactive:
HMGB1 (UniProt P09429) 0
IGF2BP2 (UniProt Q9Y6M1) 0.016
GNB1 (UniProt P62873) -0.027
IRAK1 (UniProt P51617) 0.005
GRK6 isoform 2 (UniProt P43250) 0.028
ICAM2 (UniProt P13598) -0.004
IMMT (UniProt C9J406) 0.023
GUSB (UniProt P08236) 0.001
HSPA14 (UniProt Q0VDF9) 0.001
HNRNPH2 (UniProt P55795) -0.037
HDAC6 (UniProt Q9UBN7) 0.034
HSP90AA4P (UniProt Q58FG1) -0.047
KHK isoform 2 (UniProt P50053) -0.018
GTF3C3 (UniProt Q9Y5Q9) 0.009
H4C1 (UniProt P62805) 0.01
HSPB1 (UniProt P04792) 0
GNL3 (UniProt Q9BVP2) 0.022
KDM5C (UniProt P41229) -0.037
GOLGA1 (UniProt Q92805) 0.106
KATNBL1 (UniProt Q9H079) 0.017
HNRNPM (UniProt P52272) -0.002
HEATR3 (UniProt Q7Z4Q2) -0.015
HNRNPUL1 (UniProt Q9BUJ2) -0.003
HDGFL2 isoform 2 (UniProt Q7Z4V5) -0.001
HNRNPLL (UniProt Q8WVV9) 0.015
HDAC3 (UniProt O15379) -0.004
IMPDH1 isoform 6 (UniProt P20839) -0.008
HDHD5 (UniProt Q9BXW7) -0.014
KDM6A (UniProt O15550) -0.017
ILKAP (UniProt Q9H0C8) 0.026
IRF2BPL (UniProt Q9H1B7) 0
GSTP1 (UniProt P09211) -0.004
GLUL (UniProt P15104) 0.009
GSE1 (UniProt Q14687) 0.012
GSTCD (UniProt Q8NEC7) -0.014
HMGN4 (UniProt O00479) 0.012

Compound: NC1(c2ccc(-c3nc4ccn5c(=O)[nH]nc5c4cc3-c3ccccc3)cc2)CCC1
Experiment: as above
Outline: as §1

log2 fold change, inactive:
HMGB1 (UniProt P09429) -0.011
IGF2BP2 (UniProt Q9Y6M1) 0.019
GNB1 (UniProt P62873) -0.018
IRAK1 (UniProt P51617) -0.005
GRK6 isoform 2 (UniProt P43250) -0.097
ICAM2 (UniProt P13598) 0.018
IMMT (UniProt C9J406) -0.038
GUSB (UniProt P08236) -0.01
HSPA14 (UniProt Q0VDF9) -0.025
HNRNPH2 (UniProt P55795) -0.113
HDAC6 (UniProt Q9UBN7) -0.027
HSP90AA4P (UniProt Q58FG1) -0.024
KHK isoform 2 (UniProt P50053) -0.023
GTF3C3 (UniProt Q9Y5Q9) -0.084
H4C1 (UniProt P62805) 0.015
HSPB1 (UniProt P04792) 0.006
GNL3 (UniProt Q9BVP2) -0.031
KDM5C (UniProt P41229) -0.032
GOLGA1 (UniProt Q92805) 0.004
KATNBL1 (UniProt Q9H079) 0.023
HNRNPM (UniProt P52272) 0.053
HEATR3 (UniProt Q7Z4Q2) 0.001
HNRNPUL1 (UniProt Q9BUJ2) -0.009
HDGFL2 isoform 2 (UniProt Q7Z4V5) -0.02
HNRNPLL (UniProt Q8WVV9) -0.013
HDAC3 (UniProt O15379) -0.049
IMPDH1 isoform 6 (UniProt P20839) -0.012
HDHD5 (UniProt Q9BXW7) -0.036
KDM6A (UniProt O15550) 0.009
ILKAP (UniProt Q9H0C8) 0.044
IRF2BPL (UniProt Q9H1B7) 0
GSTP1 (UniProt P09211) 0.01
GLUL (UniProt P15104) -0.003
GSE1 (UniProt Q14687) 0.029
GSTCD (UniProt Q8NEC7) -0.008
HMGN4 (UniProt O00479) -0.028
